Consider 40 compounds from PubChem BioAssay (NCI).

The panel holds about 79,000 compounds, 15% with a hit somewhere; the sample as a whole holds those more often. Calls of active or inactive are those of the source. Rule as the data show it: active = growth inhibition above about 70%; inactive = the rest.

One assay in a line: NCI Yeast Anticancer Drug Screen. Data for the rad50 strain (AID 155).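 Also: 0% = growth of vehicle-only cultures of the same strain.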 Conditions: S. cerevisiae rad50 strain growth inhibition; at 5.0 µM (retest, dose inferred, filed as 0.5); hits give high values. In a few lines: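 Growth of the mutant yeast was measured after compound exposure and referenced to vehicle-treated cultures.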
Regarding `N#C/C(=C\C(Cl)=C/c1ccccc1)C(N)=S`, the growth inhibition was 68% (inactive).
Same read-out and setting: for `CC[N+](C)(CC)CCC(=O)/C=C/c1ccccc1` the value was 15% (inactive); for `CC(=O)n1c(=S)n(C(C)=O)c2ccccc21`, 2% (inactive).
Still for that read-out and setting: for `Nc1ccccc1/C=C1/Sc2cc[nH]c2C1=O` the value was 2% (inactive); for `C=C1CC2(CCCC3(CC(=C)C(=O)O3)C2(C)C)OC1=O` (stereo not given), 20% (inactive).
For the compound `O=C1/C(=C\c2ccc(Cl)cc2Cl)Sc2scc(-c3ccc(O)c(O)c3)[n+]21`, the growth inhibition was 18% (inactive).
On the same count and under the same terms, under `COc1cc(OC(C)C)cc2c1C(=O)C(C(O)(O)C(F)(F)F)=CC2=O` stands 0% (inactive).
On the same count and under the same terms, for `Cc1c(N=Nc2ccc(Br)cc2)c(-c2ccccc2)nn1C(N)=S` the value was -2% (inactive).
Take `COc1ccc2nc3c([N+](=O)[O-])ccc(NCCCN(C)C)c3c(N)c2c1`: the growth inhibition was 6% (inactive).
Consider `CN(C)CCC[Si]1(C)c2ccccc2CCc2ccccc21`, for which the growth inhibition was -6% (inactive).
Regarding `CC(=O)N(C)c1cc(NCc2ccccc2)ccc1OCc1ccccc1`, the growth inhibition is 1% (inactive).
`ClCCOCCOc1c(Cl)cc(Cl)c(Cl)c1Cl`: the growth inhibition was 6% (inactive).
Turning to `Nc1ccc2nc(N)sc2c1`, the growth inhibition is -5% (inactive).
The same measure, in the same setting: under `CC(C)(C)c1cc(C2c3cc4c(cc3OC(O)(CO)C2C(=O)O)OCO4)cc(C(C)(C)C)c1O` (stereo not given) (tested in a mixture with another compound) stands -23% (inactive); under `COc1ccc(C2COc3c(ccc(O)c3O)C2)cc1OC` (stereo not given), -14% (inactive).
On the same count and under the same terms, under `Cc1ccc(OCC2CO2)c(Br)c1` (stereo not given) stands 11% (inactive); under `CCN(CC)CCNc1ccc(C)c2sc3c(OC)cccc3c(=O)c12`, 1% (inactive).
Same read-out and setting: for `CC(C)C(O)C(C)C` the value was 5% (inactive).
With `O=C1CSC2(CCN(CCCN3c4ccccc4Sc4ccc(Cl)cc43)CC2)N1`, the growth inhibition is 8% (inactive).
Turning to `C1=CN2C(c3ccccc3)=NN(c3ccccc3)[C@@H]2c2ccccc21`, the growth inhibition was -4% (inactive).
On the same count and under the same terms, under `CC(=O)Nc1ccc(-c2csc(Nc3ccnc4cc(Cl)ccc34)n2)cc1` stands 12% (inactive); under `O=C(Nc1ccc(/C=C/c2ccc(NC(=O)c3cc(S(=O)(=O)O)c4cccnc4c3O)cc2S(=O)(=O)O)c(S(=O)(=O)O)c1)c1cc(S(=O)(=O)O)c2cccnc2c1O`, 19% (inactive); under `COc1ccccc1C1C2=C(COC2=O)OC(C)(C)Oc2cc3c(cc21)OCO3` (stereo not given), 22% (inactive).
Take `COC(=O)CSc1n[nH]c(-c2ccc(O)c([N+](=O)[O-])c2)n1`: the growth inhibition is 17% (inactive).
The same measure, in the same setting: under `COc1ccc(CN2CCCN(Cc3ccc(OC)cc3OC)C2c2cccc([N+](=O)[O-])c2O)c(OC)c1` stands 16% (inactive); under `Oc1c(Cl)cc(C(c2cc(Cl)c(O)c(Cl)c2)C(Cl)(Cl)Cl)cc1Cl`, 94% (active).
As to `Cc1cc(Cl)cc2c1NC(=O)C2(O)C/C(=N/NC(=O)CC#N)c1cccc([N+](=O)[O-])c1` (stereo not given), the growth inhibition was 4% (inactive).
For the compound `COc1ccc(C2Oc3ccc(Cl)cc3C=C2[N+](=O)[O-])cc1` (stereo not given), the growth inhibition is 99% (active).
With `CN(Cc1cc(Cl)cc(Cl)c1O)Cc1c(O)ccc2ccccc12`, the growth inhibition was 31% (inactive).
Still for that read-out and setting: for `Cc1c(NC(=O)/C(=N/NC(=S)N=N)C2C(=O)CC(C)(C)CC2=O)c(O)c2ccccc2c1O` the value was 14% (inactive); for `O=C1CCC(Cc2ccccc2Br)C(=O)N1` (stereo not given), -5% (inactive); for `O=C1CSc2ccccc2-n2cccc21`, 5% (inactive).
The same measure, in the same setting: under `CCCc1cc2c(cc1CS(=O)(=O)CC)OCO2` stands -4% (inactive); under `CS(=O)(=O)C(c1nc2nnc(NC(=O)Nc3ccc(Cl)cc3)n2[nH]c1=O)c1nc2nnc(NC(=O)Nc3ccc(Cl)cc3)n2[nH]c1=O`, -14% (inactive).
Consider `COc1cc(C2c3cc4c(cc3OC3(O)C=C(C)OC(=O)C23)OCO4)cc(OC)c1OC` (stereo not given), for which the growth inhibition was 5% (inactive).
The same measure, in the same setting: for `CC(C)OCc1cccc2ccnc(COC(C)C)c12` the value was -20% (inactive); for `COc1cc2c(cc1OC)-c1nc(Nc3ccccc3)sc1CC2`, -6% (inactive).
Still for that read-out and setting: for `NC(=O)CCSC(=S)N1CCOCC1` the value was -2% (inactive).
For the compound `CC1=C(c2ccccc2)C(=O)OC1=O`, the growth inhibition was 5% (inactive).
On the same count and under the same terms, for `CC1=C(C)CC2C(=O)C(C(O)CC(C)C)=CC(=O)C2C1` (stereo not given) the value was -4% (inactive).

The same assay, now with this note: S. cerevisiae rad50 strain growth inhibition; at 50.0 µM (retest, dose inferred, filed as 5.0); hits give high values.
For the compound `N#C/C(=C\C(Cl)=C/c1ccccc1)C(N)=S`, the growth inhibition was 97% (active).
For `CC[N+](C)(CC)CCC(=O)/C=C/c1ccccc1`, the growth inhibition was 54% (inactive).
On the same count and under the same terms, for `CC(=O)n1c(=S)n(C(C)=O)c2ccccc21` the value was 83% (active); for `Nc1ccccc1/C=C1/Sc2cc[nH]c2C1=O`, 5% (inactive).
As for `C=C1CC2(CCCC3(CC(=C)C(=O)O3)C2(C)C)OC1=O` (stereo not given), the growth inhibition is 96% (active).
As to `O=C1/C(=C\c2ccc(Cl)cc2Cl)Sc2scc(-c3ccc(O)c(O)c3)[n+]21`, the growth inhibition is 55% (inactive).
Consider `COc1cc(OC(C)C)cc2c1C(=O)C(C(O)(O)C(F)(F)F)=CC2=O`, for which the growth inhibition is 84% (active).
On to `Cc1c(N=Nc2ccc(Br)cc2)c(-c2ccccc2)nn1C(N)=S`, for which the growth inhibition was 93% (active).
With `COc1ccc2nc3c([N+](=O)[O-])ccc(NCCCN(C)C)c3c(N)c2c1`, the growth inhibition is 86% (active).
On to `CN(C)CCC[Si]1(C)c2ccccc2CCc2ccccc21`, for which the growth inhibition was 16% (inactive).
As for `CC(=O)N(C)c1cc(NCc2ccccc2)ccc1OCc1ccccc1`, the growth inhibition was 96% (active).
On the same count and under the same terms, under `ClCCOCCOc1c(Cl)cc(Cl)c(Cl)c1Cl` stands 12% (inactive).
Same read-out and setting: under `Nc1ccc2nc(N)sc2c1` stands 8% (inactive); under `CC(C)(C)c1cc(C2c3cc4c(cc3OC(O)(CO)C2C(=O)O)OCO4)cc(C(C)(C)C)c1O` (stereo not given) (tested in a mixture with another compound), 39% (inactive).
For the compound `COc1ccc(C2COc3c(ccc(O)c3O)C2)cc1OC` (stereo not given), the growth inhibition was 28% (inactive).
Still for that read-out and setting: under `Cc1ccc(OCC2CO2)c(Br)c1` (stereo not given) stands 66% (inactive); under `CCN(CC)CCNc1ccc(C)c2sc3c(OC)cccc3c(=O)c12`, 22% (inactive); under `CC(C)C(O)C(C)C`, 1% (inactive).
On the same count and under the same terms, under `O=C1CSC2(CCN(CCCN3c4ccccc4Sc4ccc(Cl)cc43)CC2)N1` stands 100% (active); under `C1=CN2C(c3ccccc3)=NN(c3ccccc3)[C@@H]2c2ccccc21`, 70% (active).
For `CC(=O)Nc1ccc(-c2csc(Nc3ccnc4cc(Cl)ccc34)n2)cc1`, the growth inhibition is 40% (inactive).
With `O=C(Nc1ccc(/C=C/c2ccc(NC(=O)c3cc(S(=O)(=O)O)c4cccnc4c3O)cc2S(=O)(=O)O)c(S(=O)(=O)O)c1)c1cc(S(=O)(=O)O)c2cccnc2c1O`, the growth inhibition is 97% (active).
In the case of `COc1ccccc1C1C2=C(COC2=O)OC(C)(C)Oc2cc3c(cc21)OCO3` (stereo not given), the growth inhibition was 96% (active).
In the case of `COC(=O)CSc1n[nH]c(-c2ccc(O)c([N+](=O)[O-])c2)n1`, the growth inhibition is 47% (inactive).
As for `COc1ccc(CN2CCCN(Cc3ccc(OC)cc3OC)C2c2cccc([N+](=O)[O-])c2O)c(OC)c1`, the growth inhibition is 61% (inactive).
With `Oc1c(Cl)cc(C(c2cc(Cl)c(O)c(Cl)c2)C(Cl)(Cl)Cl)cc1Cl`, the growth inhibition was 98% (active).
Still for that read-out and setting: for `Cc1cc(Cl)cc2c1NC(=O)C2(O)C/C(=N/NC(=O)CC#N)c1cccc([N+](=O)[O-])c1` (stereo not given) the value was 20% (inactive); for `COc1ccc(C2Oc3ccc(Cl)cc3C=C2[N+](=O)[O-])cc1` (stereo not given), 93% (active).
On to `CN(Cc1cc(Cl)cc(Cl)c1O)Cc1c(O)ccc2ccccc12`, for which the growth inhibition was 100% (active).
Turning to `Cc1c(NC(=O)/C(=N/NC(=S)N=N)C2C(=O)CC(C)(C)CC2=O)c(O)c2ccccc2c1O`, the growth inhibition was 98% (active).
On the same count and under the same terms, under `O=C1CCC(Cc2ccccc2Br)C(=O)N1` (stereo not given) stands 10% (inactive); under `O=C1CSc2ccccc2-n2cccc21`, 6% (inactive).
Still for that read-out and setting: under `CCCc1cc2c(cc1CS(=O)(=O)CC)OCO2` stands 9% (inactive); under `CS(=O)(=O)C(c1nc2nnc(NC(=O)Nc3ccc(Cl)cc3)n2[nH]c1=O)c1nc2nnc(NC(=O)Nc3ccc(Cl)cc3)n2[nH]c1=O`, 11% (inactive).
Consider `COc1cc(C2c3cc4c(cc3OC3(O)C=C(C)OC(=O)C23)OCO4)cc(OC)c1OC` (stereo not given), for which the growth inhibition is -5% (inactive).
In the case of `CC(C)OCc1cccc2ccnc(COC(C)C)c12`, the growth inhibition was 53% (inactive).
For the compound `COc1cc2c(cc1OC)-c1nc(Nc3ccccc3)sc1CC2`, the growth inhibition is 92% (active).
For the compound `NC(=O)CCSC(=S)N1CCOCC1`, the growth inhibition is -16% (inactive).
Turning to `CC1=C(c2ccccc2)C(=O)OC1=O`, the growth inhibition was 11% (inactive).
Take `CC1=C(C)CC2C(=O)C(C(O)CC(C)C)=CC(=O)C2C1` (stereo not given): the growth inhibition is 91% (active).
